The values below come from PubChem BioAssay.

The subject of experiment [1] is Human papillomavirus type 1a protein E7 (residues 44-93). Put plainly: small molecules binding HPV E7 44-93 – biochemical, small-molecule microarray, residues 44-93, 635 nm fluorescence, primary screen (AID 1108).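 Further: E7 fragment applied at 1 µg/mL in TBST for 1 h at 4 C; score combines spot fluorescence with its signal to noise ratio.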 As to conditions: fluorescence 635 nm, higher = more signal.
The nature of experiment [2]: hepatitis C replication reporter changes, two-sided – Huh7 cells, luciferase reporter, HCV replication inhibitor project, primary screen (AID 1109).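 Further: huh7 hepatoma cells harbouring a luciferase neomycin HCV replicon reporter; luciferase luminescence as measure of HCV replicon replication; test concentration not given here.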 The following applies: Huh7 HCV replicon luciferase reporter, 48 h; higher = more signal.
For experiment [3], the target named is Left-right determination factor 2 (Homo sapiens) (UniProt O00292). Nature of the experiment: small molecules binding LEFTY2 protein – biochemical, small-molecule microarray, 635 nm fluorescence scan, primary screen (AID 1110). The following applies: higher = more signal.
Experiment [4] concerns the target Calmodulin-1 (Homo sapiens) (UniProt P0DP23). Put plainly: small molecules binding calmodulin-1 with EGTA – biochemical, small-molecule microarray, Cy5-labelled CALM1, profiling panel (AID 1111).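 Further: labelled calmodulin applied in Tris saline Tween buffer holding calcium plus EGTA and DTT.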 As to conditions: Cy5-CALM1 binding fluorescence, higher = more signal.
Experiment [5] has the same target. Nature of the experiment: small molecules binding Ca-loaded calmodulin-1 – biochemical, small-molecule microarray, Cy5-labelled CALM1, plus calcium, artefact control for SMM control-protein annotation, profiling panel (AID 1112).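 Further: score merges spot fluorescence with signal to noise from triplicate slides.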 The following applies: Cy5-CALM1 binding fluorescence, higher = more signal.
Experiment [6] in a line: probe aWnt5a binding to arrayed compounds – biochemical, biotinylated probe, 635/667 nm fluorescence, primary screen (AID 1113).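 Further: score merges 667 nm fluorescence intensity with signal-to-noise per printed feature.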 The following applies: small-molecule microarray, higher = more signal.
The nature of experiment [7]: probe aShh binding to arrayed compounds – biochemical, biotinylated probe, 635/667 nm fluorescence, primary screen (AID 1114).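 Further: probe is biotin-labelled aShh protein from a stem cell growth factor screen; measures binding of labelled protein to compounds printed on the slide; score merges feature fluorescence at 667 nm with signal-to-noise.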 The following applies: small-molecule microarray, higher = more signal.
A short description of experiment [8]: probe aNog binding to arrayed compounds – biochemical, biotinylated probe, 635/667 nm fluorescence, primary screen (AID 1115).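 Further: probe is biotinylated aNog protein used at 0.15 µg/mL for 1 h at 4 C; z-score combines 667 nm fluorescence of each spot with its signal to noise.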 As to conditions: small-molecule microarray, higher = more signal.
In experiment [9] the target is Torsin-1A-interacting protein 1 (Homo sapiens) (UniProt Q5JTV8). Put plainly: compound microarray binding of lysate hLAP1 – cell lysate, small-molecule microarray, COS7 lysate, 635/667 nm fluorescence, primary screen (AID 1116). As to conditions: 635 nm fluorescence, higher = more signal.
The target of experiment [10] is Alpha-bungarotoxin (Bungarus multicinctus) (UniProt P60615). Nature of the experiment: compounds binding labelled alpha-BTX control protein – biochemical, small-molecule microarray, Alexa647 label, 635/667 nm fluorescence, artefact control for SMM control protein annotation, profiling panel (AID 1117). The following applies: alpha-BTX-A647 binding fluorescence, higher = more signal.
Alpha-bungarotoxin (Bungarus multicinctus), sequence (P60615 whole entry, looked up): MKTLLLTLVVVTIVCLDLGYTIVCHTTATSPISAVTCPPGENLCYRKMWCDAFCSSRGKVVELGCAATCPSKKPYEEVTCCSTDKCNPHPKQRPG

Torsin-1A-interacting protein 1 (Homo sapiens), sequence (Q5JTV8 whole entry, looked up): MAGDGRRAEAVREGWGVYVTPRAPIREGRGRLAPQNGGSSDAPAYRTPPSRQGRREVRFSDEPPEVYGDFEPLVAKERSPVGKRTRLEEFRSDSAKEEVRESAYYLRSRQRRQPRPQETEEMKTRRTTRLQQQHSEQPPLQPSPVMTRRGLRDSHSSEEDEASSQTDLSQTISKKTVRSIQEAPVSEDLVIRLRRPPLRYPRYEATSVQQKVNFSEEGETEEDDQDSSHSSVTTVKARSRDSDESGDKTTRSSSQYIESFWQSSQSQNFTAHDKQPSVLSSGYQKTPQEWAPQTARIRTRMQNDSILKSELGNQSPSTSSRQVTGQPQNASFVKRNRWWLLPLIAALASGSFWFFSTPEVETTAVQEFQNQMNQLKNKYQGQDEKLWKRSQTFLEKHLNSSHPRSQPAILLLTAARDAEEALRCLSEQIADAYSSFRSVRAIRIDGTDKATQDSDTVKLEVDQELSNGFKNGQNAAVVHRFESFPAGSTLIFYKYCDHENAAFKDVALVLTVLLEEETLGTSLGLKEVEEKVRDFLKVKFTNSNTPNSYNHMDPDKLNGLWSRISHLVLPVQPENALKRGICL
Left-right determination factor 2 (Homo sapiens), sequence (O00292 whole entry, looked up): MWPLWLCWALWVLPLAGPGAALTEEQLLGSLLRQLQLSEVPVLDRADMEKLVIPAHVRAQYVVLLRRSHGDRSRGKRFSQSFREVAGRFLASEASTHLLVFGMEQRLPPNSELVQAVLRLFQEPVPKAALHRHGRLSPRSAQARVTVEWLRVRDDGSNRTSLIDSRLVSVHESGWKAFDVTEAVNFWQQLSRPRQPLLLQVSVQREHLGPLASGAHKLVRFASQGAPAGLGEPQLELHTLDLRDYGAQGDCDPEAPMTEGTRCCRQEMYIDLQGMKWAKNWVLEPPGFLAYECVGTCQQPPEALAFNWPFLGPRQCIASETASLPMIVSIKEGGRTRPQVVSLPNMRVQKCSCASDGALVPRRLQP

As to `CN(C)C(=O)[C@]1(Cc2ccccc2CN=[N+]=[N-])N=C(c2ccc(OCCCO)cc2)O[C@@H]1c1ccccc1`, the composite z-score in [1] was 1.47; in experiment [3], -0.0728; in experiment [4], 1.56; in experiment [5], 0.596; in experiment [6] it was 0.0337; in experiment [7] it was 0.792. Besides, the composite z-score in experiment [8] came out at 1.05; in experiment [9], 1.39; in experiment [10], 1.92. The molecule also returned a z-score in [2] of -3.37.

On to `Cc1ccc(C(C)CC(O)C2C=CC3C(=O)N(c4ccccc4)C(=O)C3N2Nc2ccccc2)o1` (stereo not given), for which the composite z-score in experiment [1] was 1.44; in experiment [3] it was 0.285; in experiment [4], 1.3; in experiment [5] it was 0.125; in experiment [6], 0.0802; in experiment [7] it was 0.308. The composite z-score in [8] amounted to 1.5; in experiment [9] it was 0.789; in experiment [10], 1.3. For the same molecule, in [2], the z-score is -0.741.

On to `CCCCNC(=O)c1ccc(C#CC(C)(C)C)c(OC(C)=O)c1`, for which the composite z-score in [1] is 0.845; in [3], 0.806; in [4], 0.0614; in [5], -0.526; in [6], -0.159; in experiment [7], -0.117. In addition, the composite z-score in experiment [8] was -0.256; in experiment [9], 0.5; in [10], 0.608. This molecule came in with a z-score in [2] of -0.196.

With `O=C(c1ccccc1)N1C(=O)[C@]2(Cc3ccccc31)N=C(c1ccc(OCCCO)cc1)O[C@@H]2c1ccccc1`, the composite z-score in experiment [1] was 1.44; in experiment [3], 0.148; in experiment [4], 1.43; in experiment [5], -0.165; in [6] it was -0.0758; in experiment [7], 0.108. Further, the composite z-score in experiment [8] was -0.535; in [9], 0.688; in [10], 1.46. The z-score in experiment [2] was -2.94.

For `COc1ccc([Si](C)(C)[C@@H]2[C@@H](CCO)O[C@]3(C(=O)N(Cc4cccc(NC(=O)[C@H](C)O)c4)c4ccccc43)[C@H]2C)cc1`, the composite z-score in experiment [1] was 1.36; in experiment [3] it was 0.0544; in [4], 0.953; in [5], -0.204; in experiment [6], 0.0998; in experiment [7], 0.223. Further, the figures for the composite z-score in experiment [8], in experiment [9] and in experiment [10] were 0.638, 0.999 and 0.756, respectively. Also, the z-score in experiment [2] is -5.17.

`O=C(O)[C@@H]1C[C@@H]2C(=O)N3CCC[C@H]3C(=O)N2[C@@H]1c1ccc(O)cc1`: the composite z-score in experiment [1] is 1.05; in [3] it was 0.48; in experiment [4] it was 0.271; in experiment [5] it was 0.204; in [6] it was -0.0701; in experiment [7], -0.0289. Besides, the composite z-score is -0.226 in experiment [8], 0.343 in [9] and 0.964 in experiment [10]. Besides, the z-score in [2] came out at 3.97.

Turning to `COc1cccc(C)c1NC(=O)O[C@H]1[C@H](OC(=O)Nc2ccc3c(c2)OCO3)[C@@H](OC(=O)Nc2ccc3c(c2)OCO3)[C@@H](OC)O[C@@H]1CO`, the composite z-score in [1] is 1.42; in [3], 0.794; in experiment [4] it was 0.108; in [5], -1.04; in experiment [6], 0.0973; in [7], 0.149. Moreover, the results for the composite z-score in [8], in [9] and in [10] were -0.0899, 1.5 and 0.869, respectively. For the same molecule, in [2], the z-score came out at 0.658.

With `CCOc1cc(C(O)C2C=CC3C(=O)NC(=O)C3N2Nc2ccc(Cl)cc2Cl)ccc1O` (stereo not given), the composite z-score in [1] is -1.7; in experiment [3] it was -1.18; in experiment [4], -0.07; in experiment [5], -0.0008; in experiment [6], -0.154; in [7] it was 0.0062. Moreover, the values for the composite z-score in experiment [8], in [9] and in [10] were 0.119, 0.0975 and -0.0945, respectively. For the same molecule, the z-score in experiment [2] was 0.822.

Turning to `C=CC[C@]1(C(=O)N2CCOCC2)COC(c2ccc(OCCCO)cc2)=N1`, the composite z-score in experiment [1] was 1.53; in [3], -0.233; in [4], 1.64; in experiment [5], -0.497; in experiment [6] it was -0.0236; in experiment [7], 0.381. Moreover, the composite z-score in experiment [8] worked out at 1.11; in experiment [9], 1.98; in experiment [10] it was 2.21. In [2], this molecule showed a z-score of -0.164.

For `C=C(COC)/C(=C/C[C@H](OC(=O)c1ccncc1)c1ccccc1OCCO)c1cc(C(=O)OC)ccc1OC`, the composite z-score in [1] was 1.43; in experiment [3], 0.753; in experiment [4] it was -0.191; in experiment [5], -0.59; in [6] it was -0.0687; in experiment [7] it was -0.494. Further, the composite z-score in experiment [8] is -0.145; in [9], -0.353; in experiment [10], 0.251. In addition, the z-score in experiment [2] was -2.76.

Regarding `COc1ccc([Si](C)(C)[C@@H]2[C@@H](CC(=O)N3Cc4ccccc4C[C@H]3CO)O[C@]3(C(=O)N(Cc4ccc(N5C(=O)c6cccc7cccc5c67)cc4)c4ccccc43)[C@H]2C)cc1`, the composite z-score is 1.35 in experiment [1]; 0.987 in [3]; 0.318 in [4]; -0.512 in experiment [5]; -0.0585 in [6]; 0.0952 in experiment [7]. Also, the composite z-score was 0.251 in experiment [8], 1.04 in experiment [9] and 0.964 in experiment [10]. Besides, the z-score in experiment [2] was -3.96.

As to `CC(C)N1C(=O)C[C@@](C(=O)NC2CC2)(c2ccc([N+](=O)[O-])cc2)[C@H]1c1ccc(CO)cc1`, the composite z-score in [1] was 1.3; in experiment [3], -1.15; in experiment [4], -0.673; in experiment [5], -0.606; in experiment [6], -0.0934; in experiment [7], -0.0709. Further, the values for the composite z-score in experiment [8], in [9] and in experiment [10] were -0.566, -0.315 and 0.181, respectively. Also, the z-score in experiment [2] is -1.2.

For the molecule `COc1ccc(CCNC(=O)[C@@]2(Cc3ccccc3I)c3ccccc3C(=O)N(C3CCCCC3)[C@H]2c2ccc(CO)cc2)cc1`, the composite z-score in [1] was 1.3; in [3], -0.425; in experiment [4] it was 0.902; in experiment [5] it was 0.609; in experiment [6] it was -0.0721; in [7] it was -0.0626. Moreover, the composite z-score in experiment [8] is -0.158; in experiment [9] it was 0.0805; in experiment [10], 0.678. In [2], this molecule yielded a z-score of -3.2.

As to `O=C1OCCC=C[C@H]2OC34C=CCN(c5ccc6ccccc6c5)C(=O)[C@H]3N(CCCO)C(=O)[C@@H]4C12` (stereo not given in full), the composite z-score in experiment [1] is -2; in [3], -1.31; in experiment [4] it was -0.834; in experiment [5], -0.885; in [6], -0.294; in experiment [7], -0.153. The composite z-score was 0.181 in [8], -1.25 in experiment [9] and -1.27 in experiment [10]. In addition, in [2], the z-score was -0.24.

Consider `COC(=O)[C@@H]1N=C(c2ccc(OCCCO)cc2)O[C@@H]1c1ccccc1`, for which the composite z-score in experiment [1] is -1.38; in experiment [3], -1.55; in [4] it was -0.494; in experiment [5], -0.294; in [6], -0.152; in experiment [7] it was -0.0709. In addition, the composite z-score in [8] was -0.59; in experiment [9], -0.992; in experiment [10] it was -0.213. For the same molecule, in experiment [2], the z-score was -1.94.

As for `CN(C)C(=O)[C@@]1(Cc2ccccc2)N=C(c2ccc(OCCCO)cc2)O[C@H]1c1ccccc1`, the composite z-score in experiment [1] was 0.508; in [3] it was -0.469; in [4], 1.58; in [5], 0.972; in experiment [6] it was 0.217; in [7] it was 0.0654. Moreover, the composite z-score in experiment [8] was -0.332; in [9], 1.44; in experiment [10] it was 0.907. In [2], this molecule displayed a z-score of -1.76.

As to `COC(=O)[C@@]1(Cc2ccc(F)cc2)[C@H]2c3cc(C(=O)N(C)C)n(CCc4ccc(OC)c(Br)c4)c3C[C@H]2CN1C(=O)c1ccccc1`, the composite z-score in [1] was 0.971; in experiment [3], -0.392; in experiment [4], 0.314; in [5], 0.535; in experiment [6], 1.19; in experiment [7], 0.289. Further, the figures for the composite z-score in experiment [8], in experiment [9] and in experiment [10] were 2.8, 0.589 and 0.653, respectively. Moreover, the z-score in [2] is -3.74.
